PubChem BioAssay AID1159580 (chemical genetic matrix, 2015)
“And” between values parts separate entries of the source, which are not always exact repeats. Equal values may be shown once. Among all 5,500 compounds or so, about 2,000 (36%) were called active. Another 18% or so got no clear call; they are omitted. Cut-off read from the data, not from the text of the source: active = normalized growth mostly below about 0.91 (no sharp cut-off); inconclusive = no clear call, values can overlap the other calls; inactive = mostly above about 0.92. The list shows a part of the results.

Experiment: chemical genetic growth profiling, strain panel (AID 1159580);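 note: tested at 20 µM; growth read once vehicle control cultures reached saturation at 30 °C; 1 = growth at the plate median or of vehicle wells; lower values mean less growth of the strain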
Conditions: S. cerevisiae deletion strains, growth OD

Measured: normalized growth

CC(C(=O)O)c1ccc(-c2ccccc2)c(F)c1 (stereo unspecified)
inactive: locus YAL013W, strain DEP1, stronger effect = lower value 0.952 | locus YAL021C, strain ccr4, stronger effect = lower value 0.978 | locus YAL026C, strain drs2, stronger effect = lower value 0.949 | locus YAL030W, strain snc1, stronger effect = lower value 0.99 | locus YBL061C, strain skt5, stronger effect = lower value 1 | locus YBR009C, strain hhf1, stronger effect = lower value 0.984 | locus YBR021W, strain FUR4, stronger effect = lower value 0.936 | locus YBR023C, strain chs3, stronger effect = lower value 1.02 | locus YBR171W, strain sec66, stronger effect = lower value 0.968 | locus YBR229C, strain ROT2, stronger effect = lower value 0.993 | locus YBR231C, strain swc5, stronger effect = lower value 0.974 | locus YBR279W, strain paf1, stronger effect = lower value 1.01 | locus YCL011C, strain gbp2, stronger effect = lower value 1 | locus YCL016C, strain dcc1, stronger effect = lower value 1.02 | locus YCL029C, strain bik1, stronger effect = lower value 0.944 | locus YCL061C, strain MRC1, stronger effect = lower value 0.99 | locus YCL069W, strain vba3, stronger effect = lower value 0.99 | locus YCR088W, strain abp1, stronger effect = lower value 0.978 | locus YDL005C, strain med2, stronger effect = lower value 0.965 | locus YDL035C, strain GPR1, stronger effect = lower value 0.958 | locus YDL040C, strain nat1, stronger effect = lower value 0.995 | locus YDL074C, strain BRE1, stronger effect = lower value 0.959 | locus YDL101C, strain DUN1, stronger effect = lower value 1.01 | locus YDL192W, strain arf1, stronger effect = lower value 0.974 | locus YDR001C, strain nth1, stronger effect = lower value 0.977 | locus YDR069C, strain doa4, stronger effect = lower value 1.02 | locus YDR159W, strain sac3, stronger effect = lower value 0.913 | locus YDR162C, strain NBP2, stronger effect = lower value 0.936 | locus YDR195W, strain ref2 0.985 | locus YDR297W, strain sur2, stronger effect = lower value 0.992 | locus YDR318W, strain mcm21, stronger effect = lower value 0.979 | locus YDR334W, strain swr1, stronger effect = lower value 0.972 | locus YDR335W, strain msn5, stronger effect = lower value 1.01 | locus YDR388W, stronger effect = lower value 0.963 | locus YDR392W, strain spt3, stronger effect = lower value 0.748 | locus YDR502C, strain sam2, stronger effect = lower value 0.968 | locus YEL003W, strain gim4, stronger effect = lower value 0.967 | locus YEL037C, strain rad23, stronger effect = lower value 0.983 | locus YEL061C, strain CIN8 (second series), stronger effect = lower value 0.979 | locus YEL061C, strain CIN8, stronger effect = lower value 0.963 | locus YER015W, strain faa2, stronger effect = lower value 1 | locus YER016W, strain bim1, stronger effect = lower value 0.971 | locus YER110C, stronger effect = lower value 0.974 | locus YER111C, strain swi4, stronger effect = lower value 0.977 | locus YER155C, strain BEM2 (second series), stronger effect = lower value 0.979 | locus YER155C, strain BEM2, stronger effect = lower value 0.93 | locus YER167W, strain BCK2, stronger effect = lower value 0.974 | locus YFR010W, strain ubp6, stronger effect = lower value 0.997 | locus YGL086W, strain mad1, stronger effect = lower value 0.974 | locus YGL167C, strain pmr1, stronger effect = lower value 0.983 | locus YGL173C, strain kem1, stronger effect = lower value 0.968 | locus YGL227W, strain vid30, stronger effect = lower value 0.991 | locus YGL240W, strain doc1, stronger effect = lower value 0.953 | locus YGL248W, strain PDE1, stronger effect = lower value 1 | locus YGL253W, strain hxk2, stronger effect = lower value 0.98 | locus YGR135W, strain pre9, stronger effect = lower value 1.04 | locus YGR252W, strain gcn5, stronger effect = lower value 1.04 | locus YHR013C, strain ard1, stronger effect = lower value 1.05 | locus YHR027C, strain rpn1, stronger effect = lower value 0.994 | locus YHR079C, strain IRE1 (second series), stronger effect = lower value 0.959 | locus YHR094C, strain hxt1, stronger effect = lower value 0.951 | locus YHR129C, strain ARP1, stronger effect = lower value 0.99 | locus YHR142W, strain chs7, stronger effect = lower value 1.01 | locus YHR200W, strain rpn10, stronger effect = lower value 0.978 | locus YIL066C, strain RNR3, stronger effect = lower value 0.981 | locus YIL073C, strain SPO22, stronger effect = lower value 1.01 | locus YIR030C, strain dcg1, stronger effect = lower value 0.963 | locus YJL092W, strain hpr5, stronger effect = lower value 0.99 | locus YJL095W, strain BCK1 (second series), stronger effect = lower value 0.988 | locus YJL115W, strain asf1, stronger effect = lower value 0.982 | locus YJL129C, strain trk1, stronger effect = lower value 0.933 | locus YJL134W, strain LCB3, stronger effect = lower value 0.975 | locus YJL154C, strain vps35, stronger effect = lower value 0.984 | locus YJL164C, strain tpk1, stronger effect = lower value 0.992 | locus YJL166W, strain qcr8, stronger effect = lower value 1.01 | locus YJL168C, strain set2, stronger effect = lower value 0.959 | locus YJL187C, strain SWE1 (second series), stronger effect = lower value 0.989 | locus YJL187C, strain SWE1, stronger effect = lower value 0.985
1 (inactive) and 0.73 (active): locus YJL095W, strain BCK1, stronger effect = lower value
0.944 (inactive) and 0.704 (active): locus YHR030C, strain SLT2, stronger effect = lower value
active: locus YDL185W, strain tfp1, stronger effect = lower value 0.869 | locus YDR101C, strain arx1, stronger effect = lower value 0.917 | locus YDR137W, strain rgp1, stronger effect = lower value 0.821 | locus YGL078C, strain dbp3, stronger effect = lower value 0.913 | locus YHR079C, strain IRE1, stronger effect = lower value 0.774 | locus YIL125W, strain kgd1, stronger effect = lower value 0.868
